Most compounds without a hit are left out; they make up all but 1.9% or so of the library.
NR1D1 modulator – Rev-erb alpha (human) modulation. 0.79% of 370,000 active. P20393. Rev-erbα–FITC-DNA binding, fluorescence polarization, 90 min. activity, % at 10 µM;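 active = activity above about 14%, limit read from the data; passing the limit was not always enough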;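 note: 0% = DMSO wells with 35 nM protein and 100% = DMSO wells with 750 nM protein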
EBNA-1 inh – blocks EBNA-1 binding to DNA | EBNA-1 DNA binding, fluorescence polarization | 0.34% of 300,000 active | inhibition, % at 14.8 µM; in the data active = inhibition above about 28%
ZTA DNA inh – ZTA (EBV) inhibition in EBNA-1 counter-screen; inhibition, % at 11 µM; 0.15% of 320,000 active; ZTA-DNA binding, fluorescence polarization; AID 2234; in the data active = inhibition above about 33%
Target sequence (P03206 whole entry, looked up): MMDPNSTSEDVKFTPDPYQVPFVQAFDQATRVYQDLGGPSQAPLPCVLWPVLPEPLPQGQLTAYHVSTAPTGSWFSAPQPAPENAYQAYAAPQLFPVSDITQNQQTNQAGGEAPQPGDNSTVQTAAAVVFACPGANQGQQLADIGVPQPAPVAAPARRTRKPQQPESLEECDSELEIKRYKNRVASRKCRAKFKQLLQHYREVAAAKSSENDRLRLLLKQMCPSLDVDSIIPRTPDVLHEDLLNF
p47phox inh – blocks human p47phox regulatory protein of NADPH oxidases; P14598; p47phox/p22phox peptide binding, fluorescence polarization, 2 h; inhibition, % at 24.7 µM; 0.53% of 220,000 active; AID 1274;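 active = inhibition above about 30%, limit read from the data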;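 note: 0% = p47phox with labelled peptide and 100% = labelled peptide alone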
PG9 Ab binder – small molecules binding HIV-1 gp120 antibody PG9. TR-FRET gp120-PG9 antibody binding. 0.43% of 360,000 active. inhibition, % at 6.7 µM; in the data active = inhibition above about 8.5%
aDG glyco up – alpha-DG glycosylation activation; Pro5-aDG cells, alpha-DG glycosylation AlphaScreen (IIH6); 0% Pro5, 100% B10-LARGE cell signal; activation, % at 10 µM; 0.22% of 360,000 active; AID 624168;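 active = activation of at least 8% versus controls, or a plate z-score of at least 8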;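 note: Pro5 are CHO cells carrying HIG-tagged alpha-DG that lacks glycosylation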
Rev-erbA confirm – confirmation of modulators of human Rev-erb alpha DNA binding. shares compounds with NR1D1 modulator. Rev-erb alpha FITC-DNA binding, fluorescence polarization, 90 min. activation, % at 25 µM. 61% of 3,000 active;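 active = activation at or above a set limit, or at least 3 SD above the negative control mean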;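 note: 0% = 35 nM protein with DMSO and 100% = 750 nM protein high control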
RORg counter – counter-screen for Rev-erb alpha modulators: RORgamma DNA binding. shares compounds with NR1D1 modulator. purified RORgamma protein-FITC-DNA binding, fluorescence polarization. IC50, µM. 8% of 910 active. AID 1259320;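 active = Compounds whose fitted half-maximal concentration for disrupting protein-DNA binding is below 10 micromolar; the record names Rev-erb in its text, so the target is in doubt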
Starred values were filed as active, the others as inactive; i = inactive; . = no result shown.

SMILES	NR1D1 modulator	EBNA-1 inh	ZTA DNA inh	p47phox inh	PG9 Ab binder	aDG glyco up	Rev-erbA confirm	others
CCOc1ccc(-n2c(SC/C=C/c3ccccc3)nnc2-c2ccco2)cc1	-1	.	.	.	.	.	.
Cc1ccc(S(=O)(=O)NCC2CCCO2)cc1 (stereo not given)	5	0	10	.	-4	0	.
COCCn1c(=NC(=O)c2nc3ccccc3s2)sc2cc(S(C)(=O)=O)ccc21	89*	-8	-12	7	0	0	63*	RORg counter=>40
Cc1ccccc1C(=O)NN(C)c1nc2ccccc2nc1C(F)(F)F	36*	-2	-6	3	-1	0	31*
CC(=O)Nc1ccc(S(=O)(=O)N2CCN(Cc3ccncc3)CC2)cc1	-4	-4	-18	-5	-1	0	.
Cc1ccccc1-c1nnn(CC(=O)NCc2ccc3c(c2)OCO3)n1	0	22	16	-1	1	1	.
O=C1CCCN1CCCNc1nc2c(S(=O)(=O)c3ccc(Br)cc3)nnn2c2ccccc12	31*	5	-5	.	2	0	6
COC(=O)c1cn(NC(=O)Cc2ccc(OC)c(OC)c2)c(=O)c2ccccc12	12*	12	15	1	1	0	0
Brc1nc(-c2ccccc2)nc(-c2ccccc2)c1Br	65*	5	8	.	0	0	685*	RORg counter=i
COc1ccc2c(-c3ccccc3)cc(SC(C)C(N)=O)nc2c1 (stereo not given)	19*	3	-7	-15	1	0	18*
COC(=O)c1c(NC(=O)c2ccc(N(C)S(=O)(=O)c3ccc(C)cc3)cc2)sc2c1CCCC2	34*	-5	5	5	-1	0	15
Cc1c(N=C2N=C(NC(=O)c3cccs3)c3ccccc32)c(=O)n(-c2ccccc2)n1C	18*	-4	1	-44	0	0	16
CCOC(=O)c1c(NC(=O)CSc2nc3cc(Cl)ccc3s2)sc(C(C)=O)c1C	65*	5	12	-108	-6	.	4
COc1ccc(CC(=O)Nc2sc3c(c2C(N)=O)CCCC3)cc1	-3	-12	-4	.	0	0	.
Clc1ccc(-c2ccnc(-n3cccc3)n2)s1	18*	6	5	3	2	0	-1
Cc1nc(SCC(=O)NCc2ccccc2)c2oc3ccccc3c2n1	44*	-5	-10	21	4	0	189*	RORg counter=>40
COc1ccc(-c2ccc(C#N)c(SCC(=O)Nc3sc4c(c3C#N)CCC4)n2)cc1OC	40*	2	-6	34*	0	2	24*
COC(=O)c1ccc2c(=O)[nH]c(COC(=O)CCC(=O)c3ccc(Cl)cc3)nc2c1	20*	14	10	.	6	0	6
CCN(c1ccccc1C)S(=O)(=O)c1cc2c3c(c1)CCC(=O)N3CCC2	28*	6	0	.	-2	0	41*	RORg counter=>40
COc1cccc(NC(=O)NC2CCCCN(Cc3ccc(C)cc3)C2=O)c1 (stereo not given)	4	.	.	.	.	.	.
Cc1ccc(Cn2nc(C)c(NC(=O)CSc3nc4c(c(C(F)(F)F)n3)CCc3ccccc3-4)c2C)cc1	45*	-6	10	50*	-1	0	29*
COC(=O)[C@]12C[C@H](CC(=O)N3CCOCC3)C(=O)N(Cc3ccco3)C1=C[C@H](COCc1ccccc1)O[C@@H]2C	8	.	.	.	.	.	.
O=C(CSc1ccc(Cl)cc1)Nc1ccccc1	-8	.	.	.	0	0	.
COc1ccc(-c2cc(C(=O)OCC(=O)c3c(N)n(C)c(=O)n(C)c3=O)c3ccccc3n2)cc1	30*	2	2	-22	0	0	19*
N#C/C(=N\Nc1ccc([N+](=O)[O-])cc1)C(=N)N1CCOCC1	2	2	0	3	-3	0	.
SMILES	NR1D1 modulator	EBNA-1 inh	ZTA DNA inh	p47phox inh	PG9 Ab binder	aDG glyco up	Rev-erbA confirm	others
O=C1COc2ccc(C(=O)CSc3nc4ccccc4c(=O)n3-c3ccc(Cl)c(Cl)c3)cc2N1	26*	2	-14	5	0	0	7
O=C(NCc1ccccc1)OCCCN1C(=O)CCC12CCCCC2	-3	.	.	.	.	.	.
COc1ccc(-c2ccc(-c3noc(-c4ccccc4OC)n3)c(OC)n2)cc1	37*	10	-2	-119	0	0	15
O=C(OCCN1CCN(C2CN(Cc3cn(Cc4ccccc4Cl)nn3)S(=O)(=O)C2)CC1)c1cc2ccccc2o1 (stereo not given)	5	.	.	.	.	.	.
CSc1ccccc1-c1nnc(-c2ccc(Cl)cc2Cl)o1	13	3	-7	1	1	1	.
C=CCN1C(=O)[C@@H](CC(=O)NCc2cccc(C(F)(F)F)c2)[C@]2(C(=O)OC)CCCCC=C12	1	.	.	.	.	.	.
CC(C)C[C@H]1COc2cc(NCc3ccc(Cl)c(Cl)c3)ccc2S(=O)(=O)N1	17*	.	.	.	6	.	6
COc1ccc(-c2nnc(NC(=O)Cc3ccccc3)s2)c(OC)c1	41*	3	1	-3	5	0	19*
CCOc1ccc(NC(=O)CCSc2ccc3ccccc3n2)cc1	82*	2	11	-15	-1	0	46*	RORg counter=>40
CCCN1CCS(=O)(=O)N(Cc2cn(Cc3ccc(OC)cc3)nn2)C(C(=O)OC)C1 (stereo not given)	2	.	.	.	.	.	.
Clc1ccccc1-c1nn2c(-c3cc(-c4ccccc4)n[nH]3)nnc2s1	30*	.	.	.	.	.	44*	RORg counter=>40
CC(=O)c1ccc(N2CCN(C(=O)CCCn3c(=S)[nH]c4cc5c(cc4c3=O)OCO5)CC2)cc1	25*	9	6	-15	-2	0	17
COC(=O)[C@]12C[C@H](CC(=O)NCc3cccs3)C(=O)N(CCc3ccc(OC)c(OC)c3)C1=C[C@H](COCc1ccccc1)O[C@@H]2C	3	.	.	.	.	.	.
C[C@]12CCC(=O)C=C1CCC1C2C(=O)C[C@@]2(C)C1CC[C@]2(O)C(=O)CO (stereo not given in full)	-5	.	.	.	.	.	.
Cc1ccccc1-c1nc2sc(C)c(C)c2c(=O)o1	18*	-10	-20	.	2	0	0
CC(O)C1C(=O)OC2(C)CC(C)(C)NC(=S)N12 (stereo not given)	1	-2	-1	-13	-2	0	.
CC(C)NC(=O)/C(C#N)=C/c1ccc(N(C)C)o1	25*	-3	-11	-5	-30	0	7
COc1ccccc1NC(=O)c1ccc2nsnc2c1	4	6	-1	.	-3	0	.
COCCn1c(=NC(=O)c2ccc(S(=O)(=O)N3CCCc4ccccc43)cc2)sc2cc(S(C)(=O)=O)ccc21	11	-5	10	-13	0	0	.
CC(=O)CSc1nc2cc3c(cc2cc1C#N)OCCO3	20*	-5	-14	-19	-7	0	20*

Bioassay records from PubChem BioAssay.
